Assay outcomes: PubChem, several laboratories
Sampled rows, rich in hits. Any-hit rate of the full collection: about 5.7%.
MPTP inh: mitochondrial permeability transition pore inhibitors, primary screen, biochemical, isolated mouse mitochondria, absorbance | Ca2+ swelling absorbance, 30 min | inhibition, % at 10 µM | actives 1.4% (n = 360,000) | AID 602449, 2012;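 active means inhibition of 50% or more, scaled per plate between neutral and stimulator controls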;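 further: 0% = DMSO wells given calcium and 100% = 1 mM EGTA wells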
FAS-TE inh: FAS thioesterase domain inhibitors, primary screen, biochemical, fluorescence intensity, uHTS | inhibition, % at 15 µM | Fatty acid synthase (Homo sapiens), P49327 | recombinant FAS-TE, OMFH fluorogenic substrate, fluorescence endpoint | actives 0.67% (n = 360,000);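 active means compounds whose normalised, plate-corrected inhibition of enzyme fluorescence in the single-dose primary screen is 50% or more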;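 further: 0% = DMSO with enzyme and 100% = substrate without enzyme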
Myeloid diff 2: induction of myeloid progenitor differentiation, primary screen, cell-based, flow cytometry, MLPCN library; ER-HoxA9 myeloid progenitors, lysozyme-GFP differentiation; calls only at 10 µM; actives 1% (n = 360,000);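 active means normalized GFP-positive differentiation at or above the plate's own cutoff, the solvent-only control mean plus 3 SD; inconclusive means no clear call, values can overlap the other calls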;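 further: cells exposed to compound for four days before flow analysis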
rCAG binder: binders of r(CAG) RNA repeats, primary screen, biochemical, fluorescence; AID 651821, 2012; actives 1.3% (n = 370,000); r(CAG) RNA repeat, TO-PRO-1 dye displacement fluorescence; inhibition, % at 3 µM;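 active means inhibition above the plate cutoff, the mean of all test compounds on that plate plus 3 SD, cut at about 35% in these data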;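 further: 0% = DMSO alone and 100% = 100 µM mitoxantrone as full dye displacement; higher means more dye released from RNA so lower well fluorescence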
NR3A LBD binder: binders of NR3A ligand-binding domain, primary screen, biophysical, differential scanning fluorimetry, uHTS | NR3A LBD differential scanning fluorimetry, Tm shift; 0% = protein alone, 100% = glycine-bound protein | Tm shift relative to glycine control, % at 25 µM | actives 2.5% (n = 340,000) | AID 1259313, 2017;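 active means melting temperature shift of at least 10% of the positive control shift, at one fixed dose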
rCAG bind conf: small molecules binding CAG repeat RNA – biochemical, fluorescence, confirmation; inhibition, % at 3 µM; actives 70% (n = 4,300); AID 652065, 2013; shares compounds with rCAG binder; r(CAG) RNA repeat, TO-PRO-1 dye displacement fluorescence;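 active means inhibition above a per-plate cutoff, the mean inhibition of sample wells plus 3 SD, cut at about 35% in these data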;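 further: loss of TO-PRO-1 fluorescence as compound displaces dye from 1x1 AA loop RNA; 0% = DMSO only wells and 100% = 100 µM mitoxantrone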
DNA CAG counter: displacement of TO-PRO-1 from CAG DNA duplex, counter-screen for rCAG RNA repeat binder project, biochemical, fluorescence, TO-PRO-1 dye, d(CAG) DNA oligo; inhibition, % at 3 µM; actives 94% (n = 4,300); d(CAG) DNA oligo TO-PRO-1 dye displacement; shares compounds with rCAG binder;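 active means inhibition above its plate's cutoff, the mean test-well inhibition plus 3 SD, cut at about 4.8% in these data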;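 further: 0% = DNA dye mix with DMSO and 100% = 100 µM mitoxantrone; hits displace the dye from DNA and so lower well fluorescence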
The depositor's hits bear a star; i = inactive; ? = inconclusive; . = no result shown.

SMILES	MPTP inh	FAS-TE inh	Myeloid diff 2	rCAG binder	NR3A LBD binder	rCAG bind conf	DNA CAG counter
COC(=O)c1cc2c(c3c4cc(C)ccc4n(S(=O)(=O)c4ccc(C)cc4)c13)C(=O)N(Cc1ccccc1OC)C2	.	.	.	12.2	.	.	.
CC(C)CNc1cccc2c1S(=O)(=O)N[C@@H](C)CO2	.	.	.	1.2	.	.	.
CCOc1ccccc1-n1c(SCC(=O)Nc2ccccc2C(=O)O)nc2ccccc2c1=O	-0.3	-3.8	i	35.5*	4.2	30.2	7.8*
OCC1CSC(=S)N1Cc1ccccc1 (configuration not stated)	-0.8	-3.7	i	.	.	.	.
CC(=O)Nc1c(C(=O)c2ccc(F)cc2)oc2ccccc12	1.2	-0.6	i	2.0	-0.5	.	.
Clc1ccc(-c2ccc(-c3nn4c(-c5ccco5)nnc4s3)o2)cc1	0.4	19.7	i	34.7*	0.5	12.4	9.1*
Cc1ccc(S(=O)(=O)N2[C@@H](c3ccc(Br)cc3)C(C(=O)O)=CC[C@H]2c2ccc(Cl)c(Cl)c2)cc1	-1.9	49.5	i	86.7*	-7.0	82.5*	52.0*
COc1ccc(C2=NC(CO)(CO)CO2)cc1	-0.5	-9.8	i	0.3	1.8	.	.
Cc1ccc(Cc2nnc(SCC(=O)Nc3c(C)cccc3C)[nH]c2=O)cc1	0.6	-5.6	i	14.8	1.0	.	.
CCC(=O)N1CCC2(CC1)Oc1ccc(Cl)cc1C(=O)C21CC(c2ccccc2)=NO1 (configuration not stated)	-2.0	10.8	i	-1.2	-0.4	.	.
O=C(O)c1cc(NC(=O)c2ccc([N+](=O)[O-])cc2)cc(NC(=O)c2ccc([N+](=O)[O-])cc2)c1	0.0	8.9	i	49.8*	-7.1	33.6	7.2*
CC(OC(=O)C1CCCCC1)C(=O)Nc1cccc(Cl)c1 (configuration not stated)	-1.0	12.5	i	-4.3	-5.3	.	.
CC1(C(=O)NS(=O)(=O)c2ccc3c(c2)CCO3)CCN1C(=O)C1(c2ccc(Cl)cc2)CCC1 (configuration not stated)	2.3	-11.0	i	35.7*	.	32.0	3.8
CC(C)CN(C(=O)COC(=O)c1cccc2ccccc12)c1c(N)n(Cc2ccccc2)c(=O)[nH]c1=O	-1.4	29.3	i	0.8	-1.3	.	.
O=C(O)C1Cc2ccccc2CN1C(=O)CCl (configuration not stated)	-4.8	-4.8	i	0.5	-3.1	.	.
C/C(=N\NC(=O)c1cc(O)ccc1O)c1cccc(NC(=O)c2cccc(Cl)c2)c1	-1.1	-9.1	i	45.2*	2.4	21.6	8.4*
N#Cc1c(-c2cccs2)nc(SCC(=O)c2cccs2)[nH]c1=O	1.5	1.2	i	79.4*	-14.5	64.7*	29.1*
O=C(NCC(c1ccco1)N1CCc2ccccc2C1)c1ccc(Cl)c([N+](=O)[O-])c1 (configuration not stated)	-0.3	45.1	i	2.6	-2.3	.	.
Cc1ccc(C(=O)O)cc1-c1ccc(/C=C2\SC(=O)N(CC(=O)Nc3ccccc3)C2=O)o1	-0.1	5.3	i	42.1*	-2.9	89.4*	66.1*
Oc1oc(-c2ccccc2)nc1C=Nc1ccccc1	-0.8	8.0	i	2.1	-31.6	.	.
COc1ccc(S(=O)(=O)/N=C2/NC(=O)/C(=C\c3ccco3)S2)cc1	4.2	-5.0	i	64.9*	-3.7	44.4*	12.3*
Cc1ccc(S(=O)(=O)NC(=O)C2(C)CCN2C(=O)C2(c3ccc(Cl)cc3)CCC2)cc1 (configuration not stated)	0.7	-12.9	i	42.5*	.	38.7*	10.0*
COc1cc(C2CC(=O)N3CN(Cc4ccco4)CSC3=C2C#N)ccc1OCc1ccccc1 (configuration not stated)	-0.1	-5.0	i	41.7*	-6.7	20.5	9.8*
Cc1ccc(S(=O)(=O)Nc2nc3ccc(S(=O)(=O)N4CCCC4)cc3s2)cc1	-0.8	0.7	i	71.1*	2.3	74.3*	38.3*
COc1cc(/C=N/Nc2nc3ccccc3[nH]2)cc(OC)c1O	-0.2	-7.4	i	0.6	-1.9	.	.
SMILES	MPTP inh	FAS-TE inh	Myeloid diff 2	rCAG binder	NR3A LBD binder	rCAG bind conf	DNA CAG counter
O=C(O)COc1ccccc1/C=N/NC(=O)CSc1nc2ccccc2n1Cc1ccc(Cl)cc1	4.9	5.3	i	59.6*	-2.1	76.2*	35.2*
Cc1cc(NS(=O)(=O)c2ccc(NC(=O)CSc3nnc(-c4ccco4)n3-c3ccc(Cl)cc3)cc2)nc(C)n1	.	.	.	45.9*	.	33.3	12.2*
CN1C(=O)NC(=O)C1c1ccccc1 (configuration not stated)	-0.3	-6.8	i	1.1	0.5	.	.
Cc1cc(N2C(=O)C(O)=C(C(=O)c3cc4ccccc4o3)C2c2cccc(Br)c2)no1 (configuration not stated)	3.9	7.1	i	69.5*	-3.4	79.3*	45.8*
N=C1/C(=C\c2ccc(SCc3ccccc3)o2)C(=O)N=C2SC(CC(=O)N3CCOCC3)=NN12	8.3	-2.5	i	71.3*	-3.3	67.9*	30.2*
O=C(Nc1ccc(S(=O)(=O)Nc2ncccn2)cc1)c1ccccc1NS(=O)(=O)c1ccc(Cl)cc1	0.1	-0.3	i	41.5*	2.1	65.5*	26.1*
O=C(Nc1ccc(N2CCOCC2)cc1)c1csc([C@H]2C[C@H](O)[C@@H](CO)O2)n1	-0.3	-4.1	i	1.7	.	.	.
CN(C)c1ccc(NC(=O)Nc2nc(C(N)C3CCCCC3)cs2)cc1 (configuration not stated)	2.2	-9.4	i	33.0	.	.	.
CCc1ccc(C(=O)NNc2ccccc2F)cc1	1.4	-5.4	i	-0.2	-2.3	.	.
CC1(C(=O)NS(=O)(=O)c2ccc(Cl)cc2)CCN1C(=O)C1(c2ccc(Cl)cc2)CCC1 (configuration not stated)	1.6	4.0	i	55.3*	.	55.6*	18.1*
CCOc1cc(/C=N/N=C2/NC(=O)C(CC(=O)O)S2)ccc1OCc1ccc(Cl)cc1 (configuration not stated)	5.1	-5.2	i	59.7*	1.3	40.1*	10.5*
Cc1ccc(S(=O)(=O)Nc2cc(-c3ccc(Cl)cc3)nn2C)cc1	4.2	-0.4	i	47.7*	-0.2	48.3*	11.2*
Cc1ccc2nc(-c3ccco3)c(Cc3ccccc3C(F)(F)F)n2c1	.	.	.	10.4	.	.	.
COc1cc(/C=C(\CC(=O)O)c2nc3ccccc3s2)ccc1OCC(=O)Nc1ccccc1F	0.9	0.4	i	58.8*	1.9	62.1*	22.6*
Cc1cc(F)ccc1S(=O)(=O)Nc1ccccc1C(=O)Nc1ccc2[nH]c(=O)[nH]c2c1	1.2	9.2	i	61.0*	8.6	63.4*	25.9*
